# Wee1 degr inh – human Wee1 degradation inhibition, primary screen; P30291; 1.2% of 220,000 active; AID 1321; reporter increase, % at 5 µM; HeLa Luc-Wee1K328M stability, luciferase luminescence; 100% = proteasome inhibitor MG132 effect;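 active means activation above the mean of all tested compounds plus 3 SD, set per screening run, cut at about 8.8% in these data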;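 further: cells exposed to compound for 20 h before luminescence read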
# hcDAF-12 act – activates DAF-12 receptor from parasite H. contortus. activation, % at 6.8 µM. HEK293 hcDAF-12 lit1-tk-luc reporter, luminescence; 0% DMSO, 100% Δ7-dafachronic acid. 1.4% of 370,000 active;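 active means activation above the mean of all tested compounds plus 3 SD, cut at about 5.5% in these data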
# hgDAF12 agonist – hgDAF-12 agonism, primary luciferase screen; activation, % at 6.8 µM; 1.8% of 370,000 active; HEK293 GAL4-hgDAF12 UAS-luciferase reporter, agonist luminescence; normalized to butyrate control; AID 687014;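 active means activation above a cutoff set at the mean of all screened compounds plus 3 SD, cut at about 10% in these data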
# DAX1 inh-1 – NR0B1 (DAX1) inhibition. 0.99% of 340,000 active. HEK293 Gal4-DAX1 luciferase reporter, luminescence. P51843. AID 504766. inhibition, % at 6.75 µM;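 active means inhibition above the mean over all tested compounds plus 3 SD, cut at about 4.2% in these data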;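 further: inhibition shows as a rise in luminescence from relieved DAX1 repression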
# DAX1 inh-2 – DAX1 (NR0B1) inhibition, primary screen | HEK293T StAR-luciferase reporter, SF-1/DAX-1 repression relief | inhibition, % at 6.8 µM | 1.1% of 370,000 active | AID 652010;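 active means inhibition above the mean over all tested compounds plus 3 SD, cut at about 3.6% in these data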;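 further: higher inhibition means more luminescence from relief of DAX-1 repression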
# ssDAF-12 act – activates DAF-12 receptor from parasite S. stercoralis. HEK293 ssDAF-12/GRIP1 lit1-tk-luc reporter, luminescence; % of 3 µM dafachronic acid response. activation, % at 6.8 µM. 1% of 370,000 active;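 active means activation above the mean over all tested compounds plus 3 SD, cut at about 0.9% in these data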
# DAX1 conf – NR0B1 (human) inhibition, confirmation. shares compounds with DAX1 inh-2. HEK293T StAR-promoter luciferase reporter, SF-1/DAX-1 repression. inhibition, % at 6.8 µM. 87% of 2,400 active. AID 652134;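 active means inhibition above the average of every tested compound plus 3 SD, cut at about 3.8% in these data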;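 further: active compounds raise luminescence by relieving repression of the StAR reporter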
# Target sequence (P51843 whole entry, looked up): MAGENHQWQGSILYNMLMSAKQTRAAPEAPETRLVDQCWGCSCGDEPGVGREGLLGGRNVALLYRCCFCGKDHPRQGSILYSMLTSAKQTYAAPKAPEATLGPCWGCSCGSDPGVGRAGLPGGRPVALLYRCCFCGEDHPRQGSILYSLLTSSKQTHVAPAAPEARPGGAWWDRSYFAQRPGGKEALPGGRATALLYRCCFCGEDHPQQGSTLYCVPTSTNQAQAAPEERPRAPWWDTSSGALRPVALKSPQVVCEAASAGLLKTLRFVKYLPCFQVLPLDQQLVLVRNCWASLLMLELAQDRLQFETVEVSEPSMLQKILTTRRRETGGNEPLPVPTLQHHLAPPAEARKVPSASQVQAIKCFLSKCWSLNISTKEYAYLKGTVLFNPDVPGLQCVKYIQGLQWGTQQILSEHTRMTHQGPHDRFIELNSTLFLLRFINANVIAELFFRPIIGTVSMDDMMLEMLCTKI
# SF1 mutant ctr – nonselective inhibitor or artifact in SF-1 mutant DAX1 counter-screen | shares compounds with DAX1 inh-2 | HEK293 StAR-luciferase, SF-1 AF2 mutant, luminescence | inhibition, % at 6.8 µM | 78% of 2,400 active | AID 652136;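 active means inhibition above the mean of all tested compounds plus 3 SD, cut at about 3% in these data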
# LXR ag – counter-screen for hcDAF-12 agonists: agonists of human LXR-beta. 3,400 tested, under 10 active. activation, % at 6.8 µM. AID 743027. shares compounds with hcDAF-12 act. HEK293 Gal4-LXR tk-luc reporter, luminescence, 24 h; normalized: DMSO 0%, positive control 100%;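 active means mean percent activation of the reporter above a cutoff set as the average over tested compounds plus their standard deviation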
# hcDAF12 ag – hcDAF-12 agonism, confirmation assay; AID 743032; activation, % at 6.8 µM; HEK293 hcDAF-12 lit1-tk-luc reporter, luminescence; % of Δ7-dafachronic acid response; 61% of 3,400 active; shares compounds with hcDAF-12 act;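 active means mean activation across triplicate tests above the threshold derived from the earlier primary screen, cut at about 5.5% in these data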
# hgDAF12 conf – hgDAF-12 agonism, confirmation assay. activation, % at 6.8 µM. shares compounds with hgDAF12 agonist. HEK293 GAL4-hgDAF12 luciferase reporter, agonist mode; percent of butyrate response. 80% of 3,300 active;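 active means mean activation over triplicate wells above the hit cutoff derived from the earlier primary screen, cut at about 11% in these data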
# LXRb DAF12 ctr – counter-screen for DAF-12 agonists: agonists of human LXR-beta. shares compounds with hgDAF12 agonist. HEK293 Gal4-LXR luciferase reporter, 24 h. activation, % at 6.8 µM. 3,300 tested, under 10 active. AID 743051;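 active means mean activation of the triplicate above a set limit carried over from the primary screen, none filed active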
# Hits are given with their value; - = inactive; . = not tested or not shown. Sampled rows, rich in hits. Any-hit rate of the full collection: about 4.6%.
SMILES,Wee1 degr inh,hcDAF-12 act,hgDAF12 agonist,DAX1 inh-1,DAX1 inh-2,ssDAF-12 act,DAX1 conf,SF1 mutant ctr,LXR ag,hcDAF12 ag,hgDAF12 conf,LXRb DAF12 ctr
COc1cccc(C(=O)NCC(c2ccco2)N2CCOCC2)c1 (configuration not stated),.,-,-,-,-,-,.,.,.,.,.,.
O=C(Nc1cccc(Cc2ccccc2)c1)Nc1cccc2[nH]c([C@@H]3O[C@H](CO)[C@@H](O)[C@H](O)[C@H]3O)nc12,.,-,-,.,-,-,.,.,.,.,.,.
CCC1CCC/C1=N\NC(=O)c1ccoc1C (configuration not stated),.,-,17,-,11,-,-,-,.,.,-,-
Cc1cc(C)cc(N(CC(=O)Nc2ccc(-c3nc4ccc(C)cc4s3)cc2)S(C)(=O)=O)c1,-,-,-,-,-,-,.,.,.,.,.,.
Clc1ccc(N2CCN(c3cnc4ccccc4n3)CC2)cc1,-,-,-,-,-,-,.,.,.,.,.,.
COc1ccc(S(=O)(=O)Nc2cc(C)ccn2)cc1,-,-,-,-,-,-,.,.,.,.,.,.
O=C(Nc1nc2ccc(Cl)cc2s1)c1cccc(N2C(=O)CCC2=O)c1,.,-,14,-,5.0,-,7.6,4.1,.,.,-,-
Cc1ccccc1/C=C1\OC(=O)c2ccccc21,-,-,-,-,-,-,.,.,.,.,.,.
Cn1cccc1C(=O)C(=O)Nc1ccc(Cl)cc1,-,11,14,-,5.1,1.4,15,9.2,-,8.6,20,-
c1ccc(-c2cn3ccccc3n2)cc1,.,8.9,14,-,5.0,-,12,8.7,-,7.4,15,-
Cc1c(F)cccc1NC(=O)c1ccc2c(c1)CCN2S(C)(=O)=O,.,-,-,-,-,-,.,.,.,.,.,.
Nc1nc(SCc2ccccc2)c2ncn(CCO)c2n1,.,-,-,-,-,-,.,.,.,.,.,.
COc1ccc2c(CN(C)Cc3ccccc3)cc(=O)oc2c1,.,-,15,.,7.2,-,7.6,4.1,.,.,15,-
FC(F)(F)c1cc(Cl)c2nc(-c3ccccc3)cn2c1,-,18,20,-,6.6,2.8,15,7.4,-,17,23,-
CC(C)Nc1ncnc2c1cnn2-c1ccccc1,-,-,17,-,5.4,-,7.2,4.2,.,.,12,-
CCOc1cc(/C=N/NC(=O)c2ccccn2)ccc1OC(=O)c1cccs1,.,-,-,-,-,-,.,.,.,.,.,.
Cn1cccc1C(=O)C(=O)Nc1ccc(F)c(F)c1,-,-,15,-,4.9,1.8,9.1,7.7,.,.,16,-
COc1cc(O)cc(/C=C/c2ccccc2)c1,.,-,15,-,4.6,-,9.3,5.5,.,.,16,-

# Screening results from PubChem BioAssay.
